Screening data: PubChem BioAssay, National Center for Advancing Translational Sciences (NCATS)
Compounds with a hit are over-represented: about 2.4% of the library has one in this group of screens.
D2 PAM-1: positively modulates the human D2 dopamine receptor allosterically. HEK293 T-REx D2, calcium flux, EC20 dopamine potentiation. potentiation, % at 10 µM. actives 0.34% (n = 340,000). P14416;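 active means potentiation over 3 SD above the plate norm, cut at about 30% in these data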; further: 0% is about no effect
Target sequence (P14416 whole entry, looked up): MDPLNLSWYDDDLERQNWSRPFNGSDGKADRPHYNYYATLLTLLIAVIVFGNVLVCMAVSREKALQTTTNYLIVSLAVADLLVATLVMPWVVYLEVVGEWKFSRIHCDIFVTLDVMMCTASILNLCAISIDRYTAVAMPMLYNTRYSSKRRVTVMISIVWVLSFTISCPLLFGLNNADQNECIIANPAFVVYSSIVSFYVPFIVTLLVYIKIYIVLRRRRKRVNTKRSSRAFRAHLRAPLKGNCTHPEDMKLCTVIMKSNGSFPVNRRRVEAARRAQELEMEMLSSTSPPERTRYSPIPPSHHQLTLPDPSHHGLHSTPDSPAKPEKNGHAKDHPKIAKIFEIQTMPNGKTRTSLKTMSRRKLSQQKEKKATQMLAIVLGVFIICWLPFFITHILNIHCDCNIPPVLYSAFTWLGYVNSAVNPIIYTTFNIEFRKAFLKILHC
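Cells plated with tetracycline inducer and held overnight at 30 C; calcium dye loaded 30–90 min at room temperature; baseline taken, compound added and read 180 s; EC20 dopamine then added and read 180 s.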
D2 antag: D2 dopamine receptor (human) antagonism; HEK293 TREx D2 cells, calcium flux, dopamine EC80; inhibition, % at 10 µM; actives 2% (n = 340,000); in the data active means inhibition above about 30%; inactive means below that, where a call was filed; further: 0% is about no effect
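In this primary screen, negative modulation is detected by tracking calcium flux after an EC80 dopamine challenge in inducible HEK293 T-REx D2 cells preexposed to test compound for 180 s.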
D2 ag-1: agonists of human D2 dopamine receptor (beta-arrestin); P14416; DiscoveRx PathHunter D2 beta-arrestin, luminescence, 90 min; 100% = 57 uM dopamine signal; activation, % (test concentration not listed); actives 0.084% (n = 360,000); in the data active means activation above about 40%
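DiscoveRx PathHunter D2 beta-arrestin cells (2,100/well) attached overnight, then compound-stimulated 90 min at 37 C in HBSS/10 mM HEPES/0.1% Tween-20 buffer; beta-galactosidase complementation read by luminescence after 1 h at ambient temperature. Dopamine 57 uM final (EC100) as control.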
D2 PAM-2: potentiates the human D2 dopamine receptor allosterically; DiscoveRx D2 beta-arrestin cells, luminescence, 90 min; 100% = 57 uM dopamine signal; potentiation, % (test concentration not listed); actives 0.23% (n = 360,000); AID 624464; P14416; in the data active means potentiation above about 50%
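PathHunter beta-arrestin assay in DiscoveRx D2 cells. Compounds were added with an EC20 of dopamine (50 nM final) for 90 min at 37 deg C. Luminescence was read 1 h after detection reagent, with 57 uM dopamine as the EC100 control.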
D2 ag-2: agonists of human D2 dopamine receptor; P14416; HEK293 T-REx D2 cells, calcium flux agonist mode; activation, % at 2 µM; actives 0.53% (n = 340,000); AID 485358;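 active means activation over 3 SD above normal in the single-dose calcium agonist read, cut at about 30% in these data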; further: 0% is about no effect
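Agonism is scored from calcium flux in a force-coupled, inducible HEK293 cell line expressing D2, read kinetically for 180 s after compound addition against dopamine controls.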
Numbers without * were called inactive; ? = inconclusive; . = no result given; ! = repeats disagree.

SMILES	D2 PAM-1	D2 antag	D2 ag-1	D2 PAM-2	D2 ag-2
CC(C)C[C@H]1CN=C(Nc2ccccc2)N1CCc1ccc(F)cc1	-18	73*	-1	-67	59*
CCCCn1cnc2c(=S)nc(N)[nH]c21	5	5	3	-5	1
Cc1cc(Cl)ccc1OCC(O)CN1C(C)CCCC1C (stereo not drawn)	0	31*	.	.	0
CCOc1ccc(NC(=O)CC2C(=O)N(c3ccc(OC)cc3)C(=O)N2CCC2=CCCCC2)cc1 (stereo not drawn)	-9	.	.	.	.
O=C(O)c1ccc(NS(=O)(=O)c2ccc(N3C(=O)CCC3=O)cc2)cc1	-16	39*	-6	-8	-1
CC1(C(=O)NS(=O)(=O)C2CC2)CCCN(C(=O)c2cccs2)C1 (stereo not drawn)	.	.	-3	-2	.
COc1ccc(Cc2nnc(SCC(=O)N(C)c3ccccc3)o2)cc1	2	66*	4	-3	-1
CC(=O)N1CCC2(CC1)C(C#N)=C(N)Oc1c2sc2nc(C)cc(C)c12	6	-4	-2	-15	0
CC(C)Sc1oc(-c2ccco2)nc1S(=O)(=O)c1ccccc1	-3	33*	-3	-15	-3
COc1cc(C#N)ccc1OCC(=O)N1CCc2ccccc2C1	38*	2	-6	-6	-1
CCOC(=O)c1[nH]ncc1CN1CCCC(C(=O)c2cc(Cl)ccc2OC)C1 (stereo not drawn)	-27	73*	0	-6	1
CC12CCC3C(CCC4CC(O)CCC43C)C1CC(O)C2 (stereo not drawn)	.	.	-2	2	.
O=C(Nc1ccccc1)OCCN1CCN(Cc2ccccc2)CCC1=O	-4	4	-6	-6	-1
O=C(NNC(=S)NC(=O)C12CC3CC(CC(C3)C1)C2)c1ccncc1	-20	18	-9	-38	66*
CCOC(=O)N1CCC(NC(=O)CCCN2C(=O)CSc3ncccc32)CC1	5	32*	0	9	0
CC(=O)c1c(C)[nH]c(C(=O)OCC(=O)Nc2ccc(Cl)cc2[N+](=O)[O-])c1C	-10	1	7	20	1
O=C(COC(=O)c1ccc([N+](=O)[O-])o1)NC1CCS(=O)(=O)C1 (stereo not drawn)	8	33*	6	?	0
CCCN1CCN(CCCNC(=O)c2cc3c(=O)[nH]c4ccc(C)cc4c3s2)CC1	-7	43*	-3	-10	-1
CC(=O)Nc1sc(N/N=C/c2ccccc2F)nc1-c1ccc(C)cc1	-2	5	41*	15	-2
CCC(C(=O)Nc1cc(-c2nc3cccnc3s2)ccc1C)c1ccccc1 (stereo not drawn)	-1	.	.	.	0
CCOP(=O)(c1ccccc1)c1nc(-c2ccc(F)cc2)oc1N1CCCCC1 (stereo not drawn)	11	32*	-4	-14	0
Cc1nn(-c2ccccc2)nc1C(=O)OCC(=O)N1CCC(C)CC1	-7	19	0	-2	0
Cc1cccn2c(=O)nc(SCC(=O)N3CCCCC3)nc12	-4	21	2	3	0
Cc1ccc(-n2ncc(C(=O)NC3CCCCC3)c2C2CCN(C(=O)OC(C)(C)C)CC2)cc1	4	.	.	.	.
CCN(CC)c1ccc2cc(C(C)=O)c(=O)oc2c1	11	-29	-4	-19	35*
SMILES	D2 PAM-1	D2 antag	D2 ag-1	D2 PAM-2	D2 ag-2
CCC(C)NCCOc1cc(C)cc(C)c1C (stereo not drawn)	-20	51*	-6	-15	1
O=C(NCCCN1CCCCC1)c1ccc2c(c1)NC(=O)C(N1CCCCC1)S2 (stereo not drawn)	-21	47*	-6	-48	0
COc1ccc(OC)c(N2C(=O)CC(Cc3ccc(C)cc3)C2=O)c1 (stereo not drawn)	35*	-2	0	3	-1
O=C(N1CCN(Cc2ccccc2)CC1)C12CC3CC(CC(C3)C1)C2	10	-20	-3	-24	-1
O=c1oc(-c2ccco2)nc2ccccc12	6	36*	-2	3	1
O=C(NC(=S)Nc1ccc2oc(=O)ccc2c1)c1cccc(Cl)c1	-2	30*	-4	-7	0
CCC1CCCCN1CCCNC(=O)CSc1nc2nc(C)c(Cc3ccccc3Cl)c(C)n2n1 (stereo not drawn)	31*	-6	-5	-17	0
COc1ccccc1NC(=O)Nc1ccc(N2CCOCC2)cc1	-23	4	-2	-4	0
COc1ccc(NC(=S)N2CCN(c3ccccn3)CC2)cc1	-13	-11	-2	-2	14
